Most compounds without a hit are left out; they make up all but 3.3% or so of the library.
AmpC inh no detg: blocks E. coli AmpC beta-lactamase in detergent-free assay; P00811; AmpC nitrocefin hydrolysis, absorbance 480 nm, 0.0001% Triton; Potency, µM (doses to about 57.1 µM), most hits filed as inhibitors; 0.52% of 330,000 active; AID 485341; note: nearly all actives have a fitted effect of over 20% in size
Target sequence (P00811 whole entry, looked up): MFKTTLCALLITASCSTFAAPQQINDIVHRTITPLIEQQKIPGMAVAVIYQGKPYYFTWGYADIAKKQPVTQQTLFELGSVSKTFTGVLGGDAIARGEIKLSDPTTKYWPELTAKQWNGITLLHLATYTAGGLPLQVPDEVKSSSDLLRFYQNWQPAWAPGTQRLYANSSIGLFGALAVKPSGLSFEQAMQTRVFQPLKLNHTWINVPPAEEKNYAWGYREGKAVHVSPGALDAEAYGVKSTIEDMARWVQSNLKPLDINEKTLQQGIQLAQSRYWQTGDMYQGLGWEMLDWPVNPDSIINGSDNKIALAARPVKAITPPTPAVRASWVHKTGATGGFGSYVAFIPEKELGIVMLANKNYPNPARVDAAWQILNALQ
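AmpC (5.3 nM in the dispensed reagent) in 20 mM phosphate pH 7.0 with 0.01% (detergent screen) or 0.0001% Triton X-100 was preincubated with compounds for 15 min at room temperature. Nitrocefin was then added from an 800 uM solution, and hydrolysis was followed at 480 nm.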
AmpC inh detg: AmpC beta-lactamase inhibition with detergent present | P00811 | AmpC hydrolysis of nitrocefin, absorbance 480 nm, 0.01% Triton | Potency, µM (series often up to 114 µM), hits mostly inhibitors | 0.041% of 370,000 active; note: nearly all actives have a fitted effect of over 25% in size
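20 mM phosphate pH 7.0 + 0.01% (detergent screen) or 0.0001% Triton X-100; 5.3 nM AmpC reagent; cpd preinc 15 min RT; nitrocefin (800 uM stock) to start; A480 q20 s × 4 min; Activity was normalised to no-enzyme and no-compound control wells.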
Sm TGR inh: S. mansoni TGR enzyme inhibition. 3% of 360,000 active. AID 485364. purified TGR, DTNB reduction, TNB absorbance 405 nm. Potency, µM (series often up to 114 µM), hits mostly inhibitors. Q962Y6; note: nearly all actives have a fitted effect of over 60% in size
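TGR 20 nM + NADPH 100 uM (dispensed conc.), cpd preinc 15 min RT; start with NADPH (500 uM addition) then DTNB (15 mM addition). Kinetic TNB absorbance, 405 nm filter. Four-parameter Hill fit across titration.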
Large screens that a line does not name were inactive. Calls come from the whole dose curve; as a rule, active = well fitted curve in the direction sought with a large enough effect; inconclusive = small, poorly fitted or top-dose-only effect, or another doubt; inactive = no such curve, though single readings can be large; an effect the other way counts as inactive or inconclusive.

CC(=O)c1sc(NS(=O)(=O)c2ccc(C)cc2)nc1C	none
COc1ccc(N=Nc2nc3cc(Br)c(Br)cc3n2C)c(OC)c1	Sm TGR inh 44.7µM
COc1cc(-c2nnn(CC(=O)Nc3ccc(OC(F)(F)F)cc3)n2)cc(OC)c1OC	none (no result: AmpC inh no detg)
Nc1cccc(O)c1	Sm TGR inh 7.1µM
O=C(Nc1nnc(-c2ccccc2)s1)c1ccccc1F	none
COc1cccc(NC(=O)c2cc3c(=O)n(Cc4cccnc4)ccc3nc2C)c1	none (no result: AmpC inh no detg)
Cc1ccc(NC(=O)CCCn2c(=O)c3cccn3c3ccccc32)c(C)c1	none (no result: AmpC inh no detg)
C/C(=N\NC(=O)c1cc(-c2ccco2)nc2ccccc12)c1cccnc1	Sm TGR inh 10µM
NC(=S)Nc1cccc(O)c1	none
COc1cc(OC)cc(C(=O)Nc2ccc3c(c2)N(C2CCCC2)C(=O)c2ccccc2S3)c1	none (no result: AmpC inh no detg)
Cc1ccc(S(=O)(=O)CCC(=O)Nc2sccc2C#N)cc1	AmpC inh detg inconclusive, Sm TGR inh 44.7µM
Cc1cc(C)c(NC(=O)/C=C\C(=O)O)c(Cl)c1	Sm TGR inh 35µM
COc1ccc(OC)c(-c2cc(C(=O)N/N=C(\C)c3cccnc3)c3ccccc3n2)c1	none
CCOc1cc(C(c2c(C)[nH][nH]c2=O)c2c(C)[nH][nH]c2=O)cc(Cl)c1O	Sm TGR inh 35µM
O=[N+]([O-])c1cc(C(F)(F)F)ccc1Sc1nccn1Cc1ccccc1	none
CC(C)C(=O)NC(Oc1ccccc1Cl)C(Cl)(Cl)Cl (stereo not drawn)	Sm TGR inh 25.1µM
C=CCNc1oc(-c2ccco2)nc1S(=O)(=O)c1ccccc1	Sm TGR inh 13µM
c1cc2c(cc1C1CCCCC1)c1c3n2CCN=C3CCC1	Sm TGR inh 7.94µM
O=C1/C(=C/c2cccs2)SC(=S)N1N1CCOCC1	Sm TGR inh inconclusive
COc1ccc2c(c1)c1ccc3c(c1n2C)C(=O)C=CC3=O	Sm TGR inh 1.26µM
CCCN(C(=O)Cn1ncc2c([nH]c3ccccc32)c1=O)c1ccc(F)cc1	none (no result: AmpC inh no detg)
CCCOc1ccc(N2C(=O)CC(N3CCOCC3)C2=O)cc1 (stereo not drawn)	AmpC inh detg inconclusive
CCOc1ccc(/C=N/NC(=O)c2cc(-c3ccco3)nc3ccccc23)cc1	none
Cc1ccc(S(=O)(=O)N[C@@H](Cc2ccccc2)C(=O)CCl)cc1	Sm TGR inh 11.2µM
CC(C)NS(=O)(=O)c1ccc2c(c1)oc(=O)n2C	Sm TGR inh 89µM
CCOc1ccc(N(CC)C(=O)c2cc3c(s2)-c2ccccc2OC3)cc1	none (no result: AmpC inh no detg)
CCOC(=O)c1cc2c(=O)n3ccccc3nc2n(Cc2ccco2)c1=NC(=O)c1ccc(C)c(C)c1	none (no result: AmpC inh no detg)
Cc1cc(N2CCN(c3ccccc3)CC2)nc(-c2ccccc2)n1	AmpC inh detg inconclusive
CCC(CO)NC(=O)C1C=C2c3cccc4[nH]cc(c34)CC2N(C)C1 (stereo not drawn)	none
C=CCOc1ccc(/C=C2\SC(=S)N(N3CCOCC3)C2=O)cc1	none
CCOC(=O)c1cc2c(=O)n3cccc(C)c3nc2n(Cc2ccco2)c1=NC(=O)c1cccnc1	Sm TGR inh 5.6µM
O=c1[nH]c(C2CCCN(S(=O)(=O)c3cccc(F)c3)C2)nc2c1nnn2Cc1ccccc1 (stereo not drawn)	none
COc1ccc(C(=O)NCC2(N3CCN(C)CC3)CCCCC2)cc1	none (no result: AmpC inh no detg)
COc1ccc(NC(=O)c2csc(Cc3ccc(Cl)cc3)n2)cc1	none
COc1cccc(-c2nn3c(-c4ccco4)nnc3s2)c1	AmpC inh detg inconclusive, Sm TGR inh 45µM
CCC1Sc2ccc(S(=O)(=O)CCC(=O)Nc3ccc(NC(C)=O)cc3)cc2NC1=O (stereo not drawn)	none
Cc1ccc(NC(=O)N2CCC(NC(=O)c3cccc(C)c3)CC2)cc1	Sm TGR inh inconclusive
Cc1cccc(OCCn2c(-c3ccco3)nc3ccccc32)c1	Sm TGR inh inconclusive
COc1cccc(CNC(=O)CSc2ccc(-c3ccco3)nn2)c1	Sm TGR inh 8.9µM
O=C(CN1CCN(C2CCCCC2)C(=O)C1=O)Nc1ccc(Cl)cc1	none (no result: AmpC inh no detg)
COc1cccc(CNC(=O)CCC2CCCN(C(=O)c3ccoc3)C2)c1 (stereo not drawn)	none
O=C1/C(=C\c2ccc(O)c(O)c2)SC(=S)N1Cc1ccccc1	AmpC inh no detg 11µM
Cc1ccc(CNC(=O)CSCc2nc(-c3cccc(C)c3)oc2C)cc1	Sm TGR inh inconclusive (no result: AmpC inh no detg)
